Reference: PubChem BioAssay AID430 (Sanford-Burnham Center for Chemical Genomics, 2006)
Among all 63,000 compounds or so, about 1,100 (1.7%) were called active. What follows is part of a selection rich in actives, with near analogues and random picks from the rest. Potency and affinity values are given separately. Unmarked numbers belong to inactive results. Cut-off read from the data, not from the text of the source: active = cytotoxicity above about 50%; inactive = the rest.

Experiment: cytotoxicity in HPDE-C7 cells, cell-based, fluorescence, HTS (AID 430);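 note: cells exposed to compound for 48 hours before viability readout; 0% = vehicle and 100% = reference cytotoxic drug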
Details: HPDE-C7 pancreatic duct cells viability, at 10 µM, hits give high values

SMILES	cytotoxicity
CS(=O)(=O)N1CCc2cc(C(=O)O)ccc21	-2.9%
CCCOc1c(OC)cccc1C1CC(=O)Nc2cc(OC)c(OC)c(OC)c21 (stereo unspecified)	10.7%
Cc1cccc(NC(=O)c2cc3n(n2)C(C(F)(F)F)CC(c2ccc4c(c2)OCO4)N3)c1 (stereo unspecified)	74.1% (active)
Cc1cccc(NC(=O)Cn2c(C)c(C#N)c3ccccc32)c1C	-4.9%
Cc1nn(C)c(C)c1S(=O)(=O)N1CCCC(C(=O)NCC2COc3ccccc3O2)C1 (stereo unspecified)	-4%
COc1ccc(NC(=O)C2CC(c3ccc(OC)c(OC)c3)=NO2)cc1OC (stereo unspecified)	-6.6%
CN1CCN(C2=C(Cl)C(=O)N(C3CCCCC3)C2=O)CC1	-8%
CCCOCCOC(=O)c1[nH]c2c(c1C)C(=O)CC(c1cc(OC)ccc1OC)C2 (stereo unspecified)	60.7% (active)
Cc1cc(C)n(-c2nnc(C)n2/N=C/c2ccccc2OCc2ccccc2Cl)n1	34.5%
CC1CCCCN1C(=O)CSc1nnc(-c2ccco2)n1CC1CCCO1 (stereo unspecified)	3.9%
CCC(=O)Nc1ccc(OC)cc1OC	-0.9%
Cc1ccccc1-c1nc(CS(=O)CC(=O)NCCCN(C)c2ccccc2)c(C)o1 (stereo unspecified)	10.9%
CCOc1ccc(OCc2ccc(C(=O)NCc3ccncc3)o2)cc1	-3%
CCCSC1=N/C(=C\C=C\c2ccco2)C(=O)S1	61.6% (active)
Cc1cc(N2CCOCC2)n2nc(-c3cccc(F)c3)cc2n1	-16.6%
O=C1CC(c2ccncc2)c2cc3c(cc2N1)OCCO3 (stereo unspecified)	-10.2%
O=C(O)CC(c1ccc(Cl)cc1)N1C(=O)CCC1=O (stereo unspecified)	-2.8%
CC(=O)Nc1ccc(S(=O)(=O)N2CCSC2c2ccc(C)cc2)cc1 (stereo unspecified)	0.6%
CC1=C(C(=O)OC2CCCCC2)C(c2ccc(C)o2)C2=C(CCCC2=O)N1 (stereo unspecified)	-7%
COc1ccc(C2C3=C(N=C4SCC(=O)N42)c2ccccc2CC3)cc1OC (stereo unspecified)	19.3%
CC1(C)CC(=O)C2=C(C1)Oc1ncn(CCCn3ccnc3)c(=N)c1C2c1ccccc1 (stereo unspecified)	5.8%
CCCSc1nnc(Sc2nnnn2-c2ccccc2)s1	81% (active)
CC(=O)C1=C(C)OC(N)=C(C#N)C1c1ccncc1 (stereo unspecified)	-7%
COc1ccccc1N1CCN(Cc2cc(Br)c(O)c3ncccc23)CC1	5.1%

SMILES	cytotoxicity
COc1cc(C2=NOC(C(=O)NCc3ccc(F)cc3)C2)cc(OC)c1OC (stereo unspecified)	63.4% (active)
CC(=O)Nc1ccc(C(=O)Nc2ccc(S(=O)(=O)NCC3CCCO3)cc2)cc1 (stereo unspecified)	-3.3%
Cn1cc(/C=N/n2cnc3sc4c(c3c2=O)CCCC4)c2ccccc21	21.2%
O=C(O)c1ccc(S(=O)(=O)c2ccc3c(c2)C(=O)N(CC2CCCO2)C3=O)cc1 (stereo unspecified)	-5.6%
O=C(CS(=O)(=O)c1ccccc1)N1CCCCCC1	-5.2%
COc1ccc(S(=O)(=O)Nc2nc(C(F)(F)F)cs2)cc1	-2.3%
O=C(CN1CCC(NC(=O)c2ccc(F)cc2)CC1)NCc1ccccc1F	-5.6%
CCOC(=O)c1c(C)c(C(=O)Nc2ccc(N(C)C)cc2)c(C)n1CC	54.2% (active)
N#CC1=C(N)S[C@H](C(=O)C23CC4CC(CC(C4)C2)C3)[C@H]1c1ccncc1	-14.7%
c1coc(-c2nc3nc4ccccc4n3nc2-c2ccco2)c1	77.5% (active)
CCn1c(C2CC(=O)N(Cc3ccccc3)C2)nc2ccccc21 (stereo unspecified)	-14.7%
Cc1nn(-c2ccc(F)cc2F)c2c1-c1nc(N3CCCC3)ncc1CC2	3.8%
CC1(C)c2ssc(=S)c2-c2ccccc2N1C(=O)c1ccco1	-13.6%
COc1cc(Br)cc(CN2CCN(C=O)CC2)c1O	-1.6%
COCCn1c(SCC(=O)N2CCCc3ccccc32)nnc1-c1ccco1	-4.5%
CCc1ccc(-c2nc(C(N)=O)c3[nH]c(=O)n(-c4ccccc4OC)c3n2)cc1	52.3% (active)
CCOC(=O)C1CCCN(C(=O)CN2CCN(Cc3ccc(Cl)cc3)C2=O)C1 (stereo unspecified)	-28.3%
N#CC(c1nc2ccccc2nc1N1CCCC1)S(=O)(=O)c1ccccc1 (stereo unspecified)	-10.1%
CCOC(=O)C1=C(N)N(c2ccccc2Oc2ccccc2)C(=O)C1	3.7%
CC(C)NS(=O)(=O)c1ccc(CCC(=O)O)cc1	-5.7%
C=CCn1c(SCC(=O)O)nnc1-c1cccc(Cl)c1	5.9%
Cc1csc2ncc(C(=O)Nc3ccc4c(c3)OCCO4)c(=O)n12	-20.4%
CCCn1c(C)nc2c(c1=O)c1nc3ccccc3nc1n2CCC1=CCCCC1	-0.4%
O=C1CC(c2cccc(Cl)c2)Cc2nc(N3CCOCC3)ncc21 (stereo unspecified)	-14.6%

SMILES	cytotoxicity
CCCS(=O)(=O)N1CCC(C(=O)N2CCC(Cc3ccccc3)CC2)CC1	79.7% (active)
CC1(C)Cc2c(c(N3CCCC3)nc3sc4c(N5CCN(CCO)CC5)ncnc4c23)CO1	60.5% (active)
N#CC1=C(SCC(=O)c2ccccc2)NC2=C(C(=O)CCC2)C1c1ccco1 (stereo unspecified)	54.3% (active)
Cc1cc2n(n1)C(c1ccccc1)Nc1ccccc1-2 (stereo unspecified)	-1.8%
CCCCOC(=O)c1ccc(NC(=O)c2ccoc2C)cc1	3.4%
Cc1cc2cc(C(c3nnnn3Cc3ccco3)N3CCc4ccccc4C3)c(=O)[nH]c2cc1C (stereo unspecified)	-4.7%
Cc1ccccc1NC(=O)c1c(F)c(F)c(F)c(F)c1F	-10.5%
COc1ccc(CNC(=O)C2COc3ccccc3O2)c(OC)c1 (stereo unspecified)	-4.4%
O=C(CCNc1n[nH]c(=O)[nH]c1=O)N1CCOCC1	-0.4%
O=C(CCC1CCCC1)N1CCN(C(=O)COc2ccccc2)CC1	8.2%
Cc1cc(N2CCN(c3ccccc3)CC2)n2c(n1)nc1ccccc12	-8.6%
COc1ccc(-c2cc(C(F)(F)F)nc(SCC(=O)Nc3cc(C)on3)n2)cc1	-21.7%
O=C(NCc1ccc2c(c1)OCO2)c1nnc(Cc2ccc(Cl)cc2)o1	-0.3%
O=C(Nc1cccc2ncccc12)c1cccnc1	-4.6%
COc1ccc(NC(=O)c2cnc3ccccn3c2=O)c(OC)c1	1%
CCOC(=O)N1CCN(c2c(-c3ccc(C(C)C)cc3)c(=O)c2=O)CC1	1.3%
COC(=O)c1ccc(-c2ccco2)n1Cc1nc(-c2ccc(OC)c(OC)c2)oc1C	71.6% (active)
COc1ccc(S(=O)(=O)N2CCOCC2)c(Cl)c1Cl	-17.3%
O=C(OCc1cc2ccccc2[nH]c1=O)c1ccco1	20.9%
Cc1cc(Cl)ccc1OCCCC(N)=O	-4.7%
C/C(NCCN1CCOCC1)=C(\C#N)C(N)=O	-5.5%
Cc1ccc(S(=O)(=O)NCCCN2CCOCC2)cc1C	-25%
CCS(=O)(=O)Nc1ccc(Cc2ccncc2)cc1	-12.1%
CC(NS(=O)(=O)c1ccc(OCC(=O)N2CCOCC2)c(Cl)c1)c1ccccc1 (stereo unspecified)	3.2%

SMILES	cytotoxicity
CCCC(=O)Nc1cc(OC)c(OC)cc1C(=O)O	6.8%
O=C(Cn1c(CO)nc2ccccc21)Nc1cc(C(F)(F)F)ccc1N1CCOCC1	5.6%
CN(Cc1ccccc1)S(=O)(=O)c1ccc(C(=O)Nc2nnc(C3CC3)o2)cc1	28.3%
COc1ccc(-c2cc(-c3cccs3)c(C#N)c(SCC(=O)NCc3ccco3)n2)cc1	52% (active)
Clc1ccc(Cn2ncc3c(NCc4ccco4)ncnc32)c(Cl)c1	51.5% (active)
CC(C)C(=O)Nc1cccc(NC(=O)c2cccnc2)c1	-3.2%
CCc1nc(NCC2CCCO2)c(C#N)c2c1COC(C)(C)C2 (stereo unspecified)	-11.3%
O=S1(=O)C=C(Sc2nnc(-c3ccccc3)o2)c2ccccc21	47.8%
CCSc1nc(C)c(CC)c(C)c1C(N)=O	1.9%
COc1cccc(CN(C)C(=O)c2ccc(S(=O)(=O)N3CCCC3)cc2)c1OC	-5.4%
Cc1ccc2nc3ccc(N4CCN(C)CC4)nn3c(=O)c2c1	-2.8%
Cc1sc2ncn3ncnc3c2c1C	4.8%
COc1ccc(Nc2nc(-c3sc(N)nc3C)cs2)cc1	46.6%
COc1cc(C2C(C#N)=C(C)NC3=C2C(=O)CC(C)(C)C3)ccc1O (stereo unspecified)	-9.2%
Cc1nnc(SCC(=O)Nc2cc(C(F)(F)F)ccc2N2CCOCC2)o1	12.9%
Cc1nc2sc(C(c3ccccc3)N3CCC(O)CC3)c(O)n2n1 (stereo unspecified)	7.2%
Cc1ccc2c(c1)c1c(n2CC(O)Cn2nc(C)c(Br)c2C)C(=O)CCC1 (stereo unspecified)	-7.3%
CCOC(=O)c1c(O)c2c(n(Cc3ccco3)c1=O)CCCC2	-1.8%
C=CCc1cc(C)ccc1OCC(O)CN1CCN(c2ccccc2)CC1 (stereo unspecified)	22.9%
O=C(c1cc(S(=O)(=O)N2CCCCC2)c(Cl)cc1N1CCOCC1)N1CCOCC1	-5.8%
Cn1c(=O)c2cc(S(=O)(=O)N3CCN(c4cccc(C(F)(F)F)c4)CC3)ccc2n(C)c1=O	-2.2%
Cc1c(C(=O)OCc2ccccc2)[nH]c2c1C(=O)CC(c1ccco1)C2 (stereo unspecified)	65.7% (active)
CCC(=O)Nc1nnc(SCC(=O)Nc2ccc(F)cc2)s1	2.1%
CC1(C)Cc2c(C#N)c(N3CCOCC3)nc(Cc3ccccc3)c2CO1	46.8%
